Assay results from PubChem BioAssay AID1159580 (chemical genetic matrix, 2015).
Several values for one entry are separate records, joined by “and”; a condition that tells them apart may be missing. Identical values can stand only once. Out of some 5,500 compounds screened, about 2,000 (36%) were called active. Not shown: some 18% with an inconclusive outcome. Cut-off read from the data, not from the text of the source: active = normalized growth mostly below about 0.91 (no sharp cut-off); inconclusive = no clear call, values can overlap the other calls; inactive = mostly above about 0.92. Some of the results follow.

Experiment: chemical genetic growth profiling, strain panel (AID 1159580);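 note: tested at 20 µM; growth read once vehicle control cultures reached saturation at 30 °C; 1 = growth at the plate median or of vehicle wells; lower values mean less growth of the strain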
Conditions: growth OD

Measured: normalized growth

C/C1=C\CCC(=O)C2CC(C)(C)C2CC1 (stereo unspecified)
inactive: S. cerevisiae deletion strains, locus YBR021W, strain FUR4, stronger effect = lower value 0.997 | S. cerevisiae deletion strains, locus YBR229C, strain ROT2, stronger effect = lower value 1.02 | S. cerevisiae deletion strains, locus YCL029C, strain bik1, stronger effect = lower value 1.03 | S. cerevisiae deletion strains, locus YDL035C, strain GPR1, stronger effect = lower value 0.999 | S. cerevisiae deletion strains, locus YDL074C, strain BRE1, stronger effect = lower value 1.02 | S. cerevisiae deletion strains, locus YDL101C, strain DUN1, stronger effect = lower value 1.03 | S. cerevisiae deletion strains, locus YDL134C, strain PPH21, stronger effect = lower value 1.04 | S. cerevisiae deletion strains, locus YDL185W, strain tfp1, stronger effect = lower value 1.03 | S. cerevisiae deletion strains, locus YDL192W, strain arf1, stronger effect = lower value 1.01 | S. cerevisiae deletion strains, locus YDR101C, strain arx1, stronger effect = lower value 1 | S. cerevisiae deletion strains, locus YDR162C, strain NBP2, stronger effect = lower value 1.03 | S. cerevisiae deletion strains, locus YDR318W, strain mcm21, stronger effect = lower value 1.03 | S. cerevisiae deletion strains, locus YDR388W, stronger effect = lower value 1.03 | S. cerevisiae deletion strains, locus YDR502C, strain sam2, stronger effect = lower value 1.03 | S. cerevisiae deletion strains, locus YEL061C, strain CIN8, stronger effect = lower value 1.02 | S. cerevisiae deletion strains, locus YER110C, stronger effect = lower value 1.04 | S. cerevisiae deletion strains, locus YER155C, strain BEM2, stronger effect = lower value 1.01 | S. cerevisiae deletion strains, locus YER167W, strain BCK2, stronger effect = lower value 1.01 | S. cerevisiae deletion strains, locus YGL078C, strain dbp3, stronger effect = lower value 1.02 | S. cerevisiae deletion strains, locus YGL086W, strain mad1, stronger effect = lower value 1.02 | S. cerevisiae deletion strains, locus YGL248W, strain PDE1, stronger effect = lower value 1.03 | S. cerevisiae deletion strains, locus YGR135W, strain pre9, stronger effect = lower value 1.07 | S. cerevisiae deletion strains, locus YGR252W, strain gcn5, stronger effect = lower value 1 | S. cerevisiae deletion strains, locus YHR030C, strain SLT2, stronger effect = lower value 1.02 and 1.01 | S. cerevisiae deletion strains, locus YHR079C, strain IRE1 (second series), stronger effect = lower value 1.02 | S. cerevisiae deletion strains, locus YHR079C, strain IRE1, stronger effect = lower value 1.01 | S. cerevisiae deletion strains, locus YHR094C, strain hxt1, stronger effect = lower value 1.02 | S. cerevisiae deletion strains, locus YHR129C, strain ARP1, stronger effect = lower value 1.01 | S. cerevisiae deletion strains, locus YHR200W, strain rpn10, stronger effect = lower value 1.03 | S. cerevisiae deletion strains, locus YIL066C, strain RNR3, stronger effect = lower value 1.02 | S. cerevisiae deletion strains, locus YIL073C, strain SPO22, stronger effect = lower value 1.08 | S. cerevisiae deletion strains, locus YIL125W, strain kgd1, stronger effect = lower value 1.02 | S. cerevisiae deletion strains, locus YIR030C, strain dcg1, stronger effect = lower value 1.02 | S. cerevisiae deletion strains, locus YJL095W, strain BCK1, stronger effect = lower value 1.07 and 1.02 | S. cerevisiae deletion strains, locus YJL134W, strain LCB3, stronger effect = lower value 1.02 | S. cerevisiae deletion strains, locus YJL168C, strain set2, stronger effect = lower value 1.02 | S. cerevisiae deletion strains, locus YJL187C, strain SWE1 (second series), stronger effect = lower value 1.04 | S. cerevisiae deletion strains, locus YJR043C, strain POL32, stronger effect = lower value 1.01 | S. cerevisiae deletion strains, locus YJR066W, strain TOR1, stronger effect = lower value 0.954 | S. cerevisiae deletion strains, locus YKL009W, strain mrt4, stronger effect = lower value 0.982 | S. cerevisiae deletion strains, locus YKL068W, stronger effect = lower value 1.02 | S. cerevisiae deletion strains, locus YKL085W, strain MDH1 (second series), stronger effect = lower value 1.01 | S. cerevisiae deletion strains, locus YKL085W, strain MDH1, stronger effect = lower value 1.01 | S. cerevisiae deletion strains, locus YKL190W, strain CNB1, stronger effect = lower value 1.01 | S. cerevisiae deletion strains, locus YKR001C, strain vps1, stronger effect = lower value 1.04 | S. cerevisiae deletion strains, locus YLR039C, strain RIC1, stronger effect = lower value 1.09 | S. cerevisiae deletion strains, locus YLR058C, strain SHM2, stronger effect = lower value 1.02 | S. cerevisiae deletion strains, locus YLR102C, strain apc9, stronger effect = lower value 1.02 | S. cerevisiae deletion strains, locus YLR113W, strain HOG1, stronger effect = lower value 1.03 | S. cerevisiae deletion strains, locus YLR262C, strain YPT6, stronger effect = lower value 1.1 | S. cerevisiae deletion strains, locus YLR268W, strain sec22, stronger effect = lower value 1.01 | S. cerevisiae deletion strains, locus YLR342W, strain FKS1 (second series), stronger effect = lower value 1.03 | S. cerevisiae deletion strains, locus YLR371W, strain rom2, stronger effect = lower value 1.04 | S. cerevisiae deletion strains, locus YLR418C, strain cdc73, stronger effect = lower value 1.04 | S. cerevisiae deletion strains, locus YML016C, strain PPZ1, stronger effect = lower value 1.03 | S. cerevisiae deletion strains, locus YML032C, strain rad52, stronger effect = lower value 1.02 | S. cerevisiae deletion strains, locus YML124C, strain tub3, stronger effect = lower value 1.02 | S. cerevisiae deletion strains, locus YMR078C, strain ctf18, stronger effect = lower value 1.02 | S. cerevisiae deletion strains, locus YMR223W, strain ubp8, stronger effect = lower value 1.01 | S. cerevisiae deletion strains, locus YMR307W, strain GAS1, stronger effect = lower value 1.09 | S. cerevisiae deletion strains, locus YNL067W, strain RPL9B, stronger effect = lower value 1.03 | S. cerevisiae deletion strains, locus YNL183C, strain NPR1, stronger effect = lower value 0.954 | S. cerevisiae deletion strains, locus YNL233W, strain BNI4, stronger effect = lower value 1.05 | S. cerevisiae deletion strains, locus YNL250W, strain rad50, stronger effect = lower value 1.07 | S. cerevisiae deletion strains, locus YNL271C, strain bni1, stronger effect = lower value 1.02 | S. cerevisiae deletion strains, locus YNL298W, strain CLA4, stronger effect = lower value 1.01 | S. cerevisiae deletion strains, locus YNL307C, strain MCK1, stronger effect = lower value 1.03 | S. cerevisiae deletion strains, locus YNR052C, strain pop2, stronger effect = lower value 1.04 | S. cerevisiae deletion strains, locus YOL006C, strain TOP1, stronger effect = lower value 1.1 | S. cerevisiae deletion strains, locus YOL012C, strain htz1 1.02 | S. cerevisiae deletion strains, locus YOL147C, strain pex11, stronger effect = lower value 1.01 | S. cerevisiae deletion strains, locus YOR061W, strain CKA2, stronger effect = lower value 1.02 | S. cerevisiae deletion strains, locus YOR069W, strain VPS5, stronger effect = lower value 1.02 | S. cerevisiae deletion strains, locus YOR136W, strain idh2, stronger effect = lower value 1.02 | S. cerevisiae deletion strains, locus YOR144C, strain elg1, stronger effect = lower value 1.02 | S. cerevisiae deletion strains, locus YOR184W, strain ser1, stronger effect = lower value 1 | S. cerevisiae deletion strains, locus YOR231W, strain MKK1, stronger effect = lower value 1 | S. cerevisiae deletion strains, locus YOR316C, strain cot1, stronger effect = lower value 1.03 | S. cerevisiae deletion strains, locus YPL055C, strain LGE1, stronger effect = lower value 1.05 | S. cerevisiae deletion strains, locus YPL256C, strain CLN2, stronger effect = lower value 0.999 | S. cerevisiae deletion strains, locus YPR119W, strain clb2, stronger effect = lower value 1.02 | S. cerevisiae deletion strains, locus YPR141C, strain kar3, stronger effect = lower value 1.03 | S. cerevisiae deletion strains, locus YPR163C, strain tif3, stronger effect = lower value 1.02 | S. cerevisiae deletion strains, locus YPR167C, strain met16, stronger effect = lower value 1.02 | S. cerevisiae deletion strains, strain wtn01, stronger effect = lower value 1.02 | S. cerevisiae strains, strain wild type, stronger effect = lower value 1.03
